Here are results for 24 compounds from PubChem BioAssay (NCATS).

Experiment [1] can be described thus: qHTS profiling for inhibitors of Plasmodium falciparum proliferation (AID 504749).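 On activity, negative = inhibition: 0% = DMSO vehicle and full inhibition = artemisinin control.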 On all read-outs here: nearly all actives have a fitted effect of over 60% in size. The following applies: P. falciparum in erythrocytes, SYBR Green DNA, 72 h; for activity, negative = inhibition: at 28.7 µM (top of the series). In short, it runs like this: (§1)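 Infected RBCs, 0.3% parasitemia/2.5% Hct final; cpd 72 h, 37 C, 5% CO2; lysis buffer with saponin/triton/SYBR Green I, o/n RT dark; FI 485/535; norm. to artemisinin (0.29 uM) and DMSO.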

The subject of another experiment is 3D7. Described as above. The following applies: P. falciparum in erythrocytes, SYBR Green DNA, 72 h; series mostly up to 28.7 µM. The method in brief: as §1
The next experiment concerns 7G8. The experiment is described as above. As to conditions: P. falciparum in erythrocytes, SYBR Green DNA, 72 h; series mostly up to 28.7 µM. The method in brief:
as §1

The test system of another experiment is AA1029. The description is as above. The following applies: P. falciparum in erythrocytes, SYBR Green DNA, 72 h; series mostly up to 28.7 µM. The method in brief: as §1
For a further experiment, the system named is AS120. The description is as above. As to conditions: P. falciparum in erythrocytes, SYBR Green DNA, 72 h; series mostly up to 28.7 µM. The method in brief: as §1
A further experiment concerns ATS189. Described as above. As to conditions: P. falciparum in erythrocytes, SYBR Green DNA, 72 h; series mostly up to 28.7 µM. In short, it runs like this:
as §1

Another experiment concerns ATS95. The description is as above. The following applies: P. falciparum in erythrocytes, SYBR Green DNA, 72 h; series mostly up to 28.7 µM. In short, it runs like this: as §1
A further experiment deals with C2A. The description is as above. As to conditions: P. falciparum in erythrocytes, SYBR Green DNA, 72 h; series mostly up to 28.7 µM. The method in brief:
as §1

Another experiment has as its system CP185. Described as above. The following applies: P. falciparum in erythrocytes, SYBR Green DNA, 72 h; series mostly up to 28.7 µM. The method in brief: as §1
Another experiment relates to CP191. The description is as above. As to conditions: P. falciparum in erythrocytes, SYBR Green DNA, 72 h; series mostly up to 28.7 µM. The method in brief: as §1
In another experiment the test system is CP192. The description is as above. As to conditions: P. falciparum in erythrocytes, SYBR Green DNA, 72 h; series mostly up to 28.7 µM. In short, it runs like this:
as §1

Results filed as inconclusive are left out. A number with no mark means an inactive call. Calls of active or inactive are those of the source. The call rests on the fitted dose curve; in most records, active means well fitted inhibition curve with a large enough effect; inconclusive means small, poorly fitted or top-dose-only effect; inactive means flat fitted curve, though single readings scatter.
Potency means the concentration at half of the fitted maximal effect.

With `CNC(=O)c1c(I)c(C(=O)NCC(=O)Nc2c(I)c(C(=O)O)c(I)c(C(=O)NCCO)c2I)c(I)c(N(C)C(C)=O)c1I`, in experiment [1] (parasite line B), the activity, negative = inhibition is 2.12%. Further, the Potency entry with 3D7, in the experiment on 7G8, in the experiment with AA1029, in the experiment on AS120, in the experiment with ATS189 and in the experiment with ATS95 was “inactive” in each case. For the same compound, the Potency result with C2A, in the experiment on CP185, in the experiment with CP191 and in the experiment with CP192 was “inactive” in each case.
As to `S=C1SCN(Cc2ccccc2)CN1Cc1ccccc1`, in [1] (parasite line A), the activity, negative = inhibition is -6.7%. In addition, the Potency result with 3D7, in the experiment on 7G8, in the experiment on AA1029, in the experiment with AS120, in the experiment on ATS189 and with ATS95 was “inactive” in each case. Moreover, the Potency entry in the experiment with C2A, with CP185, in the experiment on CP191 and with CP192 was “inactive” each time.
`Cn1c(=O)c2c(ncn2CCOC(=O)C(C)(C)Oc2ccc(Cl)cc2)n(C)c1=O`: the activity, negative = inhibition in experiment [1] (parasite line A) was -0.561%. Besides, the Potency entry in the experiment with 3D7, with 7G8 and with CP192 was “inactive” throughout.
As for `NC(N)=NCC1COc2ccccc2O1` (centres undefined), the Potency entry in the experiment with 3D7, in the experiment on AS120, in the experiment on ATS189, in the experiment with ATS95, in the experiment with CP185 and in the experiment with CP192 was “inactive” in each case.
`CCCCCCCCCCCCCCCCOCCOCCOCCOCCOCCOCCOCCOCCOCCOCCOCCOCCOCCOCCOCCOCCOCCOCCOCCOCCO`: the Potency in [1] (parasite line A) was 15.8 µM (active); in the experiment on 7G8, 5.62 µM (active); in the experiment on AS120 it was 14.1 µM (active); with ATS95 it was 11.2 µM (active).
As for `C#C[C@]1(O)CC[C@@H]2[C@H]3CCC4=CC(=O)CC[C@H]4[C@H]3C(=C)C[C@@]21CC`, the Potency entry in the experiment on AA1029, with AS120, with ATS189, in the experiment on ATS95, in the experiment with C2A and with CP185 was “inactive” throughout. Also, the Potency in the experiment with CP192 was 0.379 µM (active).
Turning to `O=C(OCc1ccccc1)c1cccnc1`, the activity, negative = inhibition in experiment [1] (parasite line A) was -26.7%. In addition, the Potency entry with 3D7, in the experiment on 7G8, in the experiment on AA1029, in the experiment on AS120, with ATS189 and in the experiment on ATS95 was “inactive” each time. The Potency result in the experiment with C2A, with CP185 and with CP192 was “inactive” each time.
For the compound `CCOC(=O)Cc1ccc(-c2ccccc2)cc1`, the activity, negative = inhibition in experiment [1] (parasite line A) is 8.04%. In addition, the Potency entry in the experiment with 3D7, in the experiment with 7G8, in the experiment on AS120, in the experiment on ATS189, in the experiment on ATS95 and in the experiment with C2A was “inactive” in each case. For the same compound, the Potency entry in the experiment with CP185 was “inactive”.
As for `CCN(CC)CCC(=O)N1c2ccccc2Sc2ccc(Cl)cc21`, the Potency in the experiment on 7G8 is 8.91 µM (active). Further, the Potency result in the experiment on ATS189 and in the experiment with CP192 was “inactive” throughout.
Consider `O=C1c2ccccc2CN2C(=O)c3ccccc3CN12`, for which the Potency result in the experiment on 3D7, in the experiment on 7G8, with AA1029, in the experiment with AS120, in the experiment on ATS189 and in the experiment on ATS95 was “inactive” in each case. In addition, the Potency entry with C2A, in the experiment on CP185, in the experiment with CP191 and in the experiment with CP192 was “inactive” each time.
Turning to `CC(=O)Nc1ccc(NC(=S)NC(=O)c2ccc(C(C)(C)C)cc2)cc1`, the activity, negative = inhibition in experiment [1] (parasite line B) is -2.21%. The values for the Potency in the experiment on 3D7 and with 7G8 were 11.2 µM (active) and 8.91 µM (active), respectively. In addition, the Potency entry in the experiment with AS120, in the experiment with ATS189, in the experiment on C2A, in the experiment on CP185, with CP191 and in the experiment on CP192 was “inactive” each time.
As to `c1ccc2c(c1)Sc1ccccc1N2CCN1CCCC1`, the Potency with 3D7 was 11.2 µM (active); in the experiment on 7G8, 7.08 µM (active); in the experiment with AA1029 it was 7.94 µM (active); in the experiment on AS120, 7.08 µM (active); with ATS189, 8.91 µM (active); with ATS95, 8.91 µM (active). In addition, the Potency in the experiment with CP185 is 10 µM (active).
On to `CCCCCCCCCCCCCCCCCC[N+](C)(C)CCC[Si](OC)(OC)OC`, for which, in experiment [1] (parasite line A), the activity, negative = inhibition is 12.9%. In addition, the Potency entry with 3D7, with 7G8, in the experiment with AA1029, in the experiment with AS120, with ATS189 and with ATS95 was “inactive” throughout. In addition, the Potency result with C2A, in the experiment on CP185, with CP191 and in the experiment with CP192 was “inactive” throughout.
`CC(C)CCCCCCc1ccc(O)cc1`: the activity, negative = inhibition in experiment [1] (parasite line B) was -29%. Also, the Potency result in the experiment on 3D7, with AA1029, in the experiment with C2A, with CP185, in the experiment with CP191 and in the experiment on CP192 was “inactive” each time. Besides, the Potency with 7G8 is 8.91 µM (active).
Take `OC/C=C/c1ccccc1`: the activity, negative = inhibition in experiment [1] (parasite line A) is -0.356%. The Potency result with 3D7, in the experiment with 7G8, in the experiment on AA1029, in the experiment with AS120, with ATS189 and in the experiment with ATS95 was “inactive” throughout. Also, the Potency entry in the experiment on C2A, with CP185, in the experiment on CP191 and with CP192 was “inactive” throughout.
In the case of `COc1ccc2nc(NC(=O)Nc3ccccc3)sc2c1`, the activity, negative = inhibition in experiment [1] (parasite line B) is 5.72%. In the experiment with 7G8, the Potency was 10 µM (active). Also, the Potency entry with AA1029, with ATS189, with ATS95, in the experiment on C2A, in the experiment with CP185 and in the experiment with CP191 was “inactive” each time. For the same compound, in the experiment with CP192, the Potency result was “inactive”.
Regarding `CC(=O)Oc1cccc2c1C(=O)c1c(OC(C)=O)cc(C(=O)O)cc1C2=O`, the activity, negative = inhibition in [1] (parasite line B) was -5.47%. Also, the Potency result in the experiment with 3D7, in the experiment with 7G8, with AA1029, with AS120, with ATS189 and in the experiment with ATS95 was “inactive” throughout. The Potency entry with C2A, with CP185, with CP191 and with CP192 was “inactive” each time.
Take `CN1CCCC(CN2c3ccccc3Sc3ccccc32)C1` (centres undefined): the Potency entry in the experiment with 3D7 and in the experiment on CP192 was “inactive” throughout. Also, the Potency in the experiment with 7G8 was 11.2 µM (active); in the experiment with AA1029, 10 µM (active); in the experiment on AS120, 12.6 µM (active).
For `OCc1ccccc1`, in experiment [1] (parasite line B), the activity, negative = inhibition is -27.8%. The Potency in the experiment with 7G8 was 2.82 µM (active). In addition, the Potency entry with AA1029, in the experiment on C2A, in the experiment on CP185 and in the experiment on CP192 was “inactive” throughout.
With `O=C1c2ccccc2C(=O)C1c1ccc(Cl)cc1`, in experiment [1] (parasite line A), the activity, negative = inhibition is 10.7%. Further, the Potency entry in the experiment on 3D7, with 7G8, with AA1029, with AS120, with ATS189 and in the experiment on ATS95 was “inactive” in each case. In addition, the Potency entry with C2A, in the experiment on CP185, with CP191 and in the experiment on CP192 was “inactive” in each case.
With `CN(C)C(=O)CCSC(SCCC(=O)O)c1cccc(/C=C/c2ccc3ccc(Cl)cc3n2)c1` (centres undefined), the Potency was 8.91 µM (active) with 7G8 and 10 µM (active) in the experiment with AS120. For the same compound, the Potency result with CP192 is “inactive”.
Turning to `C[C@H](CCC(=O)O)[C@H]1CC[C@H]2[C@@H]3CC[C@@H]4C[C@H](O)CC[C@]4(C)[C@H]3C[C@H](O)[C@]12C`, the activity, negative = inhibition in [1] (parasite line A) is 0.235%. Also, the Potency entry with 3D7, in the experiment with 7G8, in the experiment with AA1029, with AS120, in the experiment on ATS189 and in the experiment with ATS95 was “inactive” each time. Also, the Potency result with C2A, in the experiment on CP185, in the experiment on CP191 and in the experiment on CP192 was “inactive” each time.
In the case of `CC(CN(C)C)CN1c2ccccc2Sc2ccc(C(F)(F)F)cc21` (centres undefined), the Potency in [1] (parasite line A) is 11.2 µM (active); in the experiment on 7G8, 10 µM (active); in the experiment with AS120 it was 11.2 µM (active); in the experiment with CP191, 8.91 µM (active). Moreover, the Potency entry in the experiment on 3D7 and in the experiment on CP192 was “inactive” each time.
For the compound `Cc1cc(-c2ccc(N=Nc3c(S(=O)(=O)O)cc4cc(S(=O)(=O)O)cc(N)c4c3O)c(C)c2)ccc1N=Nc1c(S(=O)(=O)O)cc2cc(S(=O)(=O)O)cc(N)c2c1O`, the Potency entry in the experiment on 3D7, with AA1029, in the experiment on ATS95, with C2A, in the experiment with CP191 and in the experiment on CP192 was “inactive” each time. The Potency in the experiment with AS120 was 14.1 µM (active).
